The text below walks through data of PubChem BioAssay (NCATS).

The structures appear in SMILES notation. Inconclusive results are not listed. Values without a mark were called inactive. Active and inactive are the calls of the source. The call rests on the fitted dose curve; in most records, active means well fitted cell-killing curve with a large enough effect; inconclusive means small, poorly fitted or top-dose-only effect, or effect the other way; inactive means flat fitted curve, though single readings scatter.

Common to all, as to assay: Primary qHTS to identify gynecologic anti-cancer compounds using libraries of approved drugs and bioactive compounds (AID 1345084); further: nearly all actives have a fitted effect of over 55% in size
Common to all, as to details: Gynecologic cancer cell panel viability, ATPlite luminescence, 48 h; series mostly up to 57.5 µM
(In general: In qHTS, concentration-response curves come from the screen itself.)

Assay [1] deals with OV90. Summed up: (§1)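 Cells, 1,000 per well, were allowed to settle for 16 h at 37 C before compound addition. Five concentrations were tested for 48 h, and viability was read by ATPlite luminescence after 15 min at room temperature.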
Assay [2] relates to PA-1. The gist of the method:
as §1

For assay [3], the system named is SKOV3. Summed up:
as §1

Assay [4] deals with Tov-21-G. The gist of the method:
as §1

Assay [5] deals with Tov112D. Summed up: as §1
On the % scale 0 is the no-effect control and ±100 the full control effect; potency means the concentration at half of the fitted maximal effect.

For `COC1C(OC(=O)/C=C/C=C/C=C/C=C/C(=O)O)CCC2(CO2)C1C1(C)OC1CC=C(C)C` (stereo not given), the Potency entry in assay [1], in assay [2], in assay [3], in assay [4] and in assay [5] was “inactive” in each case.
For the molecule `C[C@H]1CC[C@@]2(OC1)O[C@H]1CC3C4CC[C@H]5C[C@@H](O)CC[C@]5(C)C4=CC(=O)[C@]3(C)[C@H]1[C@@H]2C` (stereo not given in full), the Potency result in assay [1], in assay [2], in assay [3], in assay [4] and in assay [5] was “inactive” throughout.
Turning to `O=S(=O)(c1ccccc1)N(CC(F)(F)F)c1ccc(C(O)(C(F)(F)F)C(F)(F)F)cc1`, the Potency entry in assay [1], in assay [2], in assay [3], in assay [4] and in assay [5] was “inactive” each time.
`COc1ccc(C#Cc2ccc(C(=O)N3CCC[C@@H](CO)C3)cc2)cc1`: the Potency entry in assay [1], in assay [2], in assay [3], in assay [4] and in assay [5] was “inactive” throughout.
For `CC(=O)O[C@@H]1[C@@H](O)[C@H](O[C@@H]2[C@@H](O)[C@@H](O)[C@H](O[C@H]3[C@H](O[C@H]4[C@H](O[C@H]5CC[C@@]6(C)C(CC[C@]7(C)C6CC=C6[C@@H]8CC(C)(C)CC[C@]8(C(=O)O)CC[C@]67C)[C@]5(C)CO)O[C@H](CO)[C@@H](O)[C@@H]4O)OC[C@@H](O)[C@@H]3O)O[C@H]2C)OC[C@H]1O` (stereo not given in full), the activity change, negative = cytotoxicity in assay [1] is 10.1% [at 11.6 µM]; in assay [2] it was -1.55% [at 11.6 µM]; in assay [3], 10.7% [at 11.6 µM]; in assay [4], -11% [at 11.6 µM]; in assay [5] it was -6.37% [at 11.6 µM].
With `COC1=CC(=O)C=C(C)C12Oc1c(Cl)c(OC)cc(OC)c1C2=O` (stereo not given), the Potency entry in assay [1], in assay [2], in assay [3], in assay [4] and in assay [5] was “inactive” throughout.
`C=C(C(=O)OC)[C@@H]1CC=C2C=CC(=O)[C@H](C)[C@@]2(C)C1`: the Potency entry in assay [1], in assay [2], in assay [3], in assay [4] and in assay [5] was “inactive” throughout.
`CN1CCN(C2=Nc3ccccc3Nc3ccc(Cl)cc32)CC1`: the Potency result in assay [1], in assay [2], in assay [3], in assay [4] and in assay [5] was “inactive” in each case.
Take `NS(=O)(=O)c1ccc(NC(=O)Nc2ccc(F)cc2)cc1`: the Potency result in assay [1], in assay [2], in assay [3], in assay [4] and in assay [5] was “inactive” each time.
In the case of `O=S(=O)(NCc1ccccn1)c1ccc(Br)c2ccccc12`, the Potency entry in assay [1], in assay [2], in assay [3], in assay [4] and in assay [5] was “inactive” in each case.
Consider `CC(=O)O[C@H]1[C@@]2(O)C[C@H](C)[C@H](OC(=O)c3ccccc3)[C@@H]2[C@@H](OC(=O)CO)[C@]2(OC(C)=O)C[C@H]3C(=O)C(C)(C)C[C@@H]3[C@@]1(C)[C@H]2OC(C)=O`, for which the Potency result in assay [1], in assay [2], in assay [3], in assay [4] and in assay [5] was “inactive” each time.
Take `CC1=CC2/C=C(\C)CCC3OC(C)(C)OC3CCC(=O)C23C(=O)NC(CC(C)C)C3C1C` (stereo not given): the Potency entry in assay [1], in assay [2], in assay [3], in assay [4] and in assay [5] was “inactive” in each case.
Take `Cc1ccc(OC[C@H](O)[C@H](C)NC(C)C)c2c1CCC2`: the Potency entry in assay [1], in assay [2], in assay [3], in assay [4] and in assay [5] was “inactive” in each case.
`O=c1cc(N2CCN(c3cccc(C(F)(F)F)c3)CC2)[nH]c(=O)n1C1CCCCC1`: the Potency result in assay [1], in assay [2], in assay [3], in assay [4] and in assay [5] was “inactive” in each case.
Regarding `O=C(Nc1ncc([N+](=O)[O-])s1)c1ccccc1O`, the Potency entry in assay [1], in assay [2], in assay [3], in assay [4] and in assay [5] was “inactive” each time.
As for `C=C1/C(=C/C=C2\CCC[C@]3(C)[C@@H]([C@H](C)/C=C/[C@H](O)C4CC4)CC[C@@H]23)C[C@@H](O)C[C@@H]1O`, the Potency entry in assay [1], in assay [2], in assay [3], in assay [4] and in assay [5] was “inactive” throughout.
For `COC(=O)c1ccnc(-c2cc(C(=O)Nc3ccc(C4(N)CC4)cc3)ccn2)c1`, the Potency result in assay [1], in assay [2], in assay [3], in assay [4] and in assay [5] was “inactive” throughout.
Regarding `CN(C)N(C)C(=O)[C@@]1(Cc2ccccc2)CCCN(C(=O)[C@@H](Cc2c[nH]c3ccccc23)NC(=O)C(C)(C)N)C1`, the Potency entry in assay [1], in assay [2], in assay [3], in assay [4] and in assay [5] was “inactive” each time.
For `Cc1sc2c(c1C)C(c1ccc(Cl)cc1)=N[C@H](CC(=O)NCCCCNC(=O)COc1cccc3c1C(=O)N([C@H]1CCC(=O)NC1=O)C3=O)c1nnc(C)n1-2`, the Potency entry in assay [1], in assay [3] and in assay [5] was “inactive” in each case. For the same molecule, the values for the Potency in assay [2] and in assay [4] were 1580 nM (active) and 1780 nM (active), respectively.
On to `Cc1c(C2=CCN(C(=O)N(C)C(C)C)CC2)nnn1-c1cccnc1F`, for which the Potency result in assay [1], in assay [2], in assay [3], in assay [4] and in assay [5] was “inactive” in each case.
With `CC(=O)O[C@@H]1C[C@]2(C)[C@@]3(CCC4[C@@]5(C)CC[C@H](O[C@@H]6O[C@H](C(=O)O)[C@@H](O)[C@H](OC7OC(CO)C(O)C(O)[C@H]7O[C@@H]7O[C@@H](C)[C@H](O)[C@@H](O)[C@H]7O[C@@H]7OC[C@](O)(CO)[C@H]7O)[C@H]6OC6OC(CO)C(O)C(O)C6O)C(C)(C)C5CC[C@]42C)OC[C@@]12CCC(C)(C)CC23` (stereo not given in full), the activity change, negative = cytotoxicity was -14.9% [at 6.55 µM] in assay [1]; -13% [at 6.55 µM] in assay [2]; 27.9% [at 6.55 µM] in assay [3]; -2.25% [at 6.55 µM] in assay [4]; -4.27% [at 6.55 µM] in assay [5].
For the molecule `CCNC(=O)c1noc(-c2cc(Cl)c(O)cc2O)c1-c1ccc(OC)cc1`, in assay [1], the Potency result is “inactive”. Further, the Potency in assay [2] is 562 nM (active); in assay [3], 2820 nM (active); in assay [4], 562 nM (active); in assay [5] it was 501 nM (active).
Regarding `C=C1C(=O)OC2/C=C(\CO)CC/C=C(\C=O)C(O)C(OC(=O)C(C)CC)C12` (stereo not given), the Potency result in assay [1], in assay [2], in assay [3], in assay [4] and in assay [5] was “inactive” throughout.
As for `CNCc1cc(-c2ccccc2F)n(S(=O)(=O)c2cccnc2)c1`, the Potency entry in assay [1], in assay [2], in assay [3], in assay [4] and in assay [5] was “inactive” in each case.
On to `CC(C)CCNC(=O)c1ccc2c(c1)nc(Nc1n[nH]c3ccc(-c4ccccc4OC(F)(F)F)cc13)n2C1CCC(O)CC1` (stereo not given), for which the Potency result in assay [1], in assay [2], in assay [3], in assay [4] and in assay [5] was “inactive” in each case.
